The values that follow come from PubChem BioAssay (Tox21).

In test [1] the target is Progesterone receptor (Homo sapiens) (UniProt P06401). The test can be described thus: qHTS assay to identify small molecule agonists of the progesterone receptor (PR) signaling pathway (AID 1346784; calls by dose curve; note: nearly all actives have a fitted effect of over 30% in size). A digest of the protocol:
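Agonist qHTS: compounds pinned onto 3,000 PR-UAS-bla HEK 293T cells per well in charcoal-stripped serum medium, 16hr at 37C, then beta-lactamase activity measured by LiveBLAzer FRET fluorescence after 2 hours at room temperature.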
Background: In qHTS, concentration-response curves come from the screen itself.

Test [2] has the same target. The test can be described thus: qHTS assay to identify small molecule antagonists of the progesterone receptor (PR) signaling pathway (AID 1346795; active = well fitted inhibition curve with a large enough effect in the signal ratio in the repeat runs, not every such curve was filed as active; the % refers to the signal ratio). A digest of the protocol:
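Antagonist mode with agonist R5020 at 1 nM final and 16 hr incubation at 37C. Reporter was beta-lactamase driven by UAS in HEK293T (PR-UAS-bla), 2% charcoal-stripped serum; signal from LiveBLAzer FRET substrate, 2 hr at room temperature.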

Test [3] can be described thus: qHTS assay to identify small molecule antagonists of the progesterone receptor (PR) signaling pathway - cell viability counter screen (AID 1346798). Note: series mostly up to about 92 µM; nearly all actives have a fitted effect of over 50% in size. In short, it runs like this:
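Cytotoxicity read as CellTiter-Glo luminescence (30 min, room temperature) in the same wells as the beta-lactamase readout. HEK293T PR-UAS-bla cells in charcoal-stripped 2% FBS received compound and R5020, then 16 h at 37C, 5% CO2.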

A short description of test [4]: qHTS assay to identify small molecule agonists of the progesterone receptor (PR) signaling pathway - cell viability counter screen (AID 1346799; calls by dose curve; note: nearly all actives have a fitted effect of over 45% in size). A digest of the protocol: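 Cytotoxicity measured by CellTiter-Glo luminescence (30 min, RT) in the same wells as the PR beta-lactamase agonist read. Those HEK293T cells had 16 h compound treatment at 37 C in 2% charcoal-stripped FBS medium.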

Test [5] in a line: qHTS assay to identify small molecule antagonists of the TGF-beta/Smad signaling pathway - cell viability counter screen (AID 1346824). Note: nearly all actives have a fitted effect of over 50% in size. In short, it runs like this: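 SBE-bla HEK 293T cells were plated overnight at 37 C, then given compounds in DMSO plus TGF-beta1 (added as 0.25 ng/mL solution) for 5 hr. After the bla read, CellTiter-Glo was added to the same wells and luminescence read after 30 min at room temperature.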

Test [6] can be described thus: qHTS assay to identify small molecule agonists of the TGF-beta/Smad signaling pathway (AID 1346859; active = well fitted activation curve with a large enough effect in the signal ratio in the repeat runs, not every such curve was filed as active; the % refers to the signal ratio; note: series mostly up to about 77 µM). A digest of the protocol: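 Fluorescence (ex 405 nm; em 460 and 530 nm) was read 2 h after LiveBLAzer FRET substrate at RT. The preceding compound treatment of overnight-plated SBE-bla HEK293T cells lasted 5 h at 37 C.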
Test [7] is described as follows: Human pregnane X receptor (PXR) small molecule agonists, qHTS cell viability counter screen (AID 1346977). Note: nearly all actives have a fitted effect of over 50% in size. In short, it runs like this:
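Same-well viability read: CellTiter-Fluor added after 23 hr compound exposure, fluorescence measured 1 hr later. Cells were PXR-Luc HepG2 seeded at 2,000/well in 5% charcoal-stripped FBS medium, rested 5 hr before dosing at 37 C.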

Test [8] in a line: Caspase-3/7 induction in HepG2 cells by small molecules, qHTS assay (AID 1346978). Note: nearly all actives have a fitted effect of over 15% in size. A digest of the protocol:
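Wild-type HepG2 cells (2,000/well) were settled 5 h at 37 C, 5% CO2, then exposed to compounds in DMSO for 17 h. Caspase-3/7 activity was read by luminescence 30 min after adding Caspase-Glo 3/7 reagent at room temperature.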

Test [9] in a line: Caspase-3/7 induction in CHO-K1 cells by small molecules, qHTS cell viability counter screen (AID 1346979). Note: nearly all actives have a fitted effect of over 35% in size. In short, it runs like this: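 Cytotoxicity counter screen: CellTiter-Fluor added to compound-treated wild-type CHO-K1 cells at 16 h (37C, 5% CO2), fluorescence measured 1 h later; same wells as caspase-3/7 measurement.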
Test [10] in a line: Caspase-3/7 induction in CHO-K1 cells by small molecules, qHTS assay (AID 1346980). Note: nearly all actives have a fitted effect of over 15% in size. In short, it runs like this: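 Wild-type cells were seeded at 1,500 per well and settled 5 hr at 37 C, 5% CO2, then exposed to DMSO-dissolved compounds for 17 hr. Caspase-Glo 3/7 reagent was added, and luminescence was read after 30min at room temperature.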
A short description of test [11]: Caspase-3/7 induction in HepG2 cells by small molecules, qHTS cell viability counter screen (AID 1346981). Note: series mostly up to about 92 µM; nearly all actives have a fitted effect of over 30% in size. A digest of the protocol: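 HepG2, WT, 2,000 cells/well; 5 hr pre-incubation 37 C/5% CO2; compound pin-transferred from DMSO; 16 hr exposure; CellTiter-Fluor, 1 hr; fluorescence read.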
The target in test [12] is Nuclear receptor subfamily 1 group I member 2 (Homo sapiens) (UniProt O75469). Kind of test: Human pregnane X receptor (PXR) small molecule agonists, qHTS assay (AID 1346982). Note: nearly all actives have a fitted effect of over 35% in size. Note: potency is the fitted concentration of half-maximal effect. A digest of the protocol:
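Luciferase signal from ONE-Glo (30 min, room temperature) measured activation of hPXR-driven CYP3A4 reporter expression in PXR-Luc HepG2 cells treated with compounds for 24 hr at 37 C.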

The target of test [13] is Cytochrome P450 2D6 (Homo sapiens) (UniProt P10635). Kind of test: Cytochrome P450 Family 2 Subfamily D Member 6 (CYP2D6) small molecule antagonists: luciferase reporter qHTS assay (AID 1671196). Note: nearly all actives have a fitted effect of over 50% in size. Note: potency is the fitted concentration of half-maximal effect. A digest of the protocol:
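Read-out is luminescence from luciferin formed by CYP2D6 turnover of a proluciferin substrate, recorded as relative luminescence units. Reactions ran 1 h at room temperature after NADPH regeneration solution was added.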

Test [14] in a line: qHTS assay to identify small molecule agonists of the TGF-beta/Smad signaling pathway - cell viability counter screen (AID 1346829). Note: top concentration of the series differs between compounds; nearly all actives have a fitted effect of over 45% in size. A digest of the protocol:
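Cytotoxicity counter screen: CellTiter-Glo luminescence (30 min, room temperature) measured in the SBE-bla HEK 293T reporter wells after 5 hr compound treatment at 37 C and the 2 hr substrate step.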

Test [15] has as its target Thyrotropin-releasing hormone receptor (Homo sapiens) (UniProt P34981). Kind of test: qHTS assay to identify small molecule antagonists of the thyrotropin-releasing hormone receptor (TRHR) signaling pathway (AID 1346877; active = well fitted inhibition curve with a large enough effect in the repeat runs, not every such curve was filed as active; note: series mostly up to about 51 µM). In short, it runs like this: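 Intracellular calcium fluorescence, read kinetically every second over 3 min, reports TRH-evoked signalling in HEK293 cells carrying TRHR. Test compounds were added 5 min ahead of a 1 nM TRH challenge.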

The target is the same in test [16]. Kind of test: qHTS assay to identify small molecule agonists of the thyrotropin-releasing hormone receptor (TRHR) signaling pathway (AID 1346891; calls by dose curve; note: series mostly up to about 58 µM). In short, it runs like this:
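Agonist-mode intracellular calcium readout: kinetic fluorescence over 3 min at 1 s intervals after compound addition to TRHR-HEK293 cells (18 h seeded, 2 h dye-loaded at 37 C). Fifteen concentrations, triplicates.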

The target of test [17] is Nuclear receptor subfamily 1 group I member 2 (Rattus norvegicus) (UniProt Q9R1A7). Kind of test: Rat pregnane X receptor (rPXR) activation by small molecules, qHTS assay (AID 1346983). Note: nearly all actives have a fitted effect of over 20% in size. The following applies: rPXR luciferase reporter cells, One-Glo luminescence, 24 h; stronger effect = higher value. A digest of the protocol:
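Cell-based rPXR luciferase reporter assay, 2,000 cells per well, rested 5hr at 37 C before compound addition in DMSO, then 24 hr at 37 C. One-Glo reagent was added and luminescence read after 30 min at room temperature.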

For test [18], the target named is Nuclear receptor subfamily 1 group I member 2 (Homo sapiens) (UniProt O75469). Kind of test: CYP3A4 induction through human pregnane X receptor (PXR) by small molecules, qHTS assay (AID 1346984). Note: nearly all actives have a fitted effect of over 40% in size. In short, it runs like this: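 Luminescence readout: luciferase signal after One-Glo (30 min, room temperature), following 3 h at 37C with 3uM final Luciferin-IPA P450 substrate. Cells were DPX-2 (HepG2, PXR/CYP3A4-luc co-transfected) dosed for 24 h.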
Nuclear receptor subfamily 1 group I member 2 (Homo sapiens), sequence (O75469 whole entry, looked up): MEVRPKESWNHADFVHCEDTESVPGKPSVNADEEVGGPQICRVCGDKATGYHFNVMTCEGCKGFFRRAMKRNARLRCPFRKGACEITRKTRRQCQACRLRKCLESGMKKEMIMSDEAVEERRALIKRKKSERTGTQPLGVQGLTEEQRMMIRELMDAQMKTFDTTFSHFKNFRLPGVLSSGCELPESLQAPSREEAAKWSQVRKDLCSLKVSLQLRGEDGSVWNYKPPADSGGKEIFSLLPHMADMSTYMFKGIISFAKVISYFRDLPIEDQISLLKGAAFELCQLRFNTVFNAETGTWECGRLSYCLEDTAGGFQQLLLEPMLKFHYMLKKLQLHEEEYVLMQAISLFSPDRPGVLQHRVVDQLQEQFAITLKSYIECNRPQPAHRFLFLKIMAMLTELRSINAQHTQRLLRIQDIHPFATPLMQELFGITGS

Test [19] has the same target. Kind of test: Human pregnane X receptor (PXR) activation by small molecules, qHTS assay (AID 1346985). Note: nearly all actives have a fitted effect of over 40% in size. In short, it runs like this: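 DPX-2 cells (HepG2 co-transfected with a PXR response element and a CYP3A4-promoter luciferase construct) were seeded at 2,000 per well, rested 5 hr at 37C, then exposed to DMSO-dissolved compounds for 24 hr. Activation was read as luciferase luminescence.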

Where “and” joins values, the source holds several entries; their conditions need not be identical. Identical values can stand only once. Inconclusive results are not listed. The source holds several records for some structures; these can differ, active in one and inactive in another. Calls of active or inactive are those of the source. Unless noted, calls come from the whole dose curve; as a rule, active = well fitted curve in the direction sought with a large enough effect in the repeat runs; inconclusive = weak or mixed curves; inactive = no such curve, though single readings can be large; an effect the other way counts as inactive or inconclusive.
% is set by controls: 0 for no effect and ±100 for the full control effect.

Thyrotropin-releasing hormone receptor (Homo sapiens), sequence (P34981 whole entry, looked up): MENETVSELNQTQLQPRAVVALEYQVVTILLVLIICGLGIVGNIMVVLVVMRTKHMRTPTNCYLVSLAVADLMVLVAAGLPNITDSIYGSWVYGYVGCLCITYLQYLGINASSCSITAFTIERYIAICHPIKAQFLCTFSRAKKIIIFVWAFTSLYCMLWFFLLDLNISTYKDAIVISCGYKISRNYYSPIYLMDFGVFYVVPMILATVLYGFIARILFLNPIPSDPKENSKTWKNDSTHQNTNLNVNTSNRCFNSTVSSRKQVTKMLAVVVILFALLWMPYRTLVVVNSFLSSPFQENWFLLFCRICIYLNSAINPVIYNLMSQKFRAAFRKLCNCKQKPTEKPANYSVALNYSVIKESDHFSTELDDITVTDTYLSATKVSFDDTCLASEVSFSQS
Cytochrome P450 2D6 (Homo sapiens), sequence (P10635 whole entry, looked up): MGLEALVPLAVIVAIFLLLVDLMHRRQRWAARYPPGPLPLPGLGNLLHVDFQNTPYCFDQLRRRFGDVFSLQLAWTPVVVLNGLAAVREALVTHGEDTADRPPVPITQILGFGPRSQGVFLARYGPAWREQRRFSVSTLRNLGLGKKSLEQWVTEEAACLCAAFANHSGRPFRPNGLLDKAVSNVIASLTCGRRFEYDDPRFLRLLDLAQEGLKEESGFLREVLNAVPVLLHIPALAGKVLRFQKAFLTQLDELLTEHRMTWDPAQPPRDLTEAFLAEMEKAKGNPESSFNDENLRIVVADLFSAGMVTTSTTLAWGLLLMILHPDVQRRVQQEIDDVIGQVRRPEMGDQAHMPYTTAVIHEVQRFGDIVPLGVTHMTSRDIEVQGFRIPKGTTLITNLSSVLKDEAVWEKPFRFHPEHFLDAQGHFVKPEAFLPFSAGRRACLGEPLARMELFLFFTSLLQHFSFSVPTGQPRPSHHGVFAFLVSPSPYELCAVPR
Progesterone receptor (Homo sapiens), sequence (P06401 whole entry, looked up): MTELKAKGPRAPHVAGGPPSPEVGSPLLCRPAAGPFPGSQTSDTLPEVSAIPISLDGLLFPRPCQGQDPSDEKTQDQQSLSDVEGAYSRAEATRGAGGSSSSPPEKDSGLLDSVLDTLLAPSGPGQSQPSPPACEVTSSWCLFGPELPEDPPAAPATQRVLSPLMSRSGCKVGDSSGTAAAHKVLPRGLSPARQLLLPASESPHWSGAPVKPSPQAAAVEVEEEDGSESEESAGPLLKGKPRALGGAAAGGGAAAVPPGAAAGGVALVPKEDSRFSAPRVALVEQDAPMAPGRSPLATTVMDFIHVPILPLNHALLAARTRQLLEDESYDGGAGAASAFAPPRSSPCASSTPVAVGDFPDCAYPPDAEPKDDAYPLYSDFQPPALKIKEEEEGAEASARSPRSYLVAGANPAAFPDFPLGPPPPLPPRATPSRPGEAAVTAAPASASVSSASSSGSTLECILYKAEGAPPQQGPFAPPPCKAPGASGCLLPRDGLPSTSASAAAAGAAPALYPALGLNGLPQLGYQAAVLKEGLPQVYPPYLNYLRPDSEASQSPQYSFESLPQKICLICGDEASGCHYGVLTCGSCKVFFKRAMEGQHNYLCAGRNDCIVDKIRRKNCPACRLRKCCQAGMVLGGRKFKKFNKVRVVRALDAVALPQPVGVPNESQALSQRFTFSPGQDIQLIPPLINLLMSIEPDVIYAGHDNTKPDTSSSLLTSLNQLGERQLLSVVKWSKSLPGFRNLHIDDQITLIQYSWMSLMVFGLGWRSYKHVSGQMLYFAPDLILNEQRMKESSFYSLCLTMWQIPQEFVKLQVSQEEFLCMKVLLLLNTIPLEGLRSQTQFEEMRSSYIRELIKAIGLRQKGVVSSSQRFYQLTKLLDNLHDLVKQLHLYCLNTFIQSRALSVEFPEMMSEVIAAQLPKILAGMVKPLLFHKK
Nuclear receptor subfamily 1 group I member 2 (Rattus norvegicus), sequence (Q9R1A7 whole entry, looked up): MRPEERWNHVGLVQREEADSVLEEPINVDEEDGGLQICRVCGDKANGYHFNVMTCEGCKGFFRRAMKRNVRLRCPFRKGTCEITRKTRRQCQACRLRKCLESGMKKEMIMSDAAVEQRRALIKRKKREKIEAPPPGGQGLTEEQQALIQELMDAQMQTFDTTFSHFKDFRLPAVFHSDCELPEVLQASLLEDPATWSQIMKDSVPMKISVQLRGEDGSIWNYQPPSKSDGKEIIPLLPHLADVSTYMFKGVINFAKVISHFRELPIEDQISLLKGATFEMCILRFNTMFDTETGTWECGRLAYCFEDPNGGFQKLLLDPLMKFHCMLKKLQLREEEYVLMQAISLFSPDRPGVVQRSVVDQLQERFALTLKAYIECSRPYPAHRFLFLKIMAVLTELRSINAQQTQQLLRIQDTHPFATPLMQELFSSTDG

In the case of `O=c1[nH]cnc2[nH]ncc12`, the Potency entry in test [1], in test [2], in test [7], in test [8], in test [9] and in [11] was “inactive” throughout. The Potency result in [12] and in test [13] was “inactive” in each case. The compound was classed as inactive in test [3], in test [4], in test [5], in [6] and in test [10].
Consider `COc1ccccc1OCC(O)CO` (configuration not stated), for which the Potency result in [1], in test [7], in test [8], in test [9] and in test [11] was “inactive” throughout. In addition, the compound was classed as inactive in [3], in test [4], in test [5], in [14], in [6] and in [15]. Also, the outcome in [16] and in [10] was inactive.
As to `CCOC(=O)n1ccn(C)c1=S`, the Potency result in test [1], in [7], in [8], in test [9], in test [11] and in test [18] was “inactive” in each case. Moreover, the Potency result in test [13] is “inactive”. The outcome in test [3], in test [4], in [5], in test [14], in test [6] and in test [10] was inactive. For the same compound, the outcome in test [19] was inactive. Further, the max activation in test [17] is -4.98% (inactive).
Regarding `Cc1ccc2ncccc2c1`, the Potency result in test [1], in test [2], in test [7], in test [9], in test [11] and in test [12] was “inactive” throughout. For the same compound, the Potency result in test [13] was “inactive”. The outcome in [3], in test [5], in test [6], in [16] and in test [10] was inactive.
`CC(CCl)OP(=O)(OC(C)CCl)OC(C)CCl` (configuration not stated): the Potency entry in test [1], in test [7], in test [8], in test [9], in test [11] and in test [13] was “inactive” in each case. For the same compound, the compound was called inactive in [3], in [5], in test [6], in [16] and in test [10]. For the same compound, the Potency in test [12] was 36.3 µM (active).
Regarding `CCCCCCCCCCCCCCCC(=O)OC(C)C`, the Potency entry in [1], in [2], in [7], in [9], in test [11] and in test [18] was “inactive” in each case. The Potency entry in test [13] was “inactive”. In addition, the compound was classed as inactive in test [5], in test [14], in [6], in test [16], in test [10] and in test [19]. The max activation in test [17] was -0.875% (inactive).
Consider `CCCCCCC=O`, for which the Potency entry in test [1], in test [2], in test [7], in test [8], in [9] and in test [11] was “inactive” each time. The compound was classed as inactive in test [3], in test [5], in test [6], in [15], in test [16] and in test [10]. In [13], the Potency entry is “inactive and 17.8 µM (active)”.
As for `CCOCC(=O)O`, the Potency entry in test [1], in [7], in [8], in [9], in test [11] and in [12] was “inactive” in each case. For the same compound, the outcome in test [3], in [5], in [14], in [6] and in [10] was inactive. In addition, in [13], the Potency was 32.4 µM (active) and 31.7 µM (active).
With `c1ccc2c(c1)Cc1ccccc1-2`, the Potency result in test [1], in test [7], in [8], in test [9], in test [11] and in test [13] was “inactive” each time. The result in test [3], in test [5], in test [14], in test [6] and in test [10] was inactive.
For `CC(=O)CC(C)(C)O`, the Potency entry in test [1], in test [7], in test [9], in test [11], in [12] and in test [13] was “inactive” each time. In addition, the compound was called inactive in test [3], in test [4], in test [5], in test [6], in [16] and in test [10].
